Assay results: publication PMC12136788
Positions count from the first letter of the chain named. In all, about 24,000 sequences were measured (“enrichment r”: median about 0.99, highest 2% from about 3.7 on). Many of the other results were omitted from the sample, so the highest values are more common in it than they were.

T1: UNK ZnF1-3 (human, UniProt Q9C0B0 31-174)
T1 sequence: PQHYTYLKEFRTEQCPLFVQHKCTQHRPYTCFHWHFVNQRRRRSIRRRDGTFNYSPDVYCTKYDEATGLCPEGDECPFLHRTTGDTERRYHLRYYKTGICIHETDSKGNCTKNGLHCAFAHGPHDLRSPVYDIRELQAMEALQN

B1: chr1:115282395:115282396:-_ENSG00000009307_ENST00000339438|hu_hu|FALSE|FALSE (ssRNA)
RNA: GGGAGUUCUACAGUCCGACGAUCAUUAUACUGUGAACAGUGGAAGAAAAGUCUAGCUUGACGUUCUGAACACUGAAUAAAUCCGUAAGAGGUUAACAGUUUUUCAAUAACCCCAGUUUCACGCAGUGCUGCUGAAGUACCAUUCAACAGAGGAUUGAGCAUCA
B2: 35805507_35818940_561_CDS_ENSG00000108100_ENST00000265375|human|control|control (ssRNA)
RNA: GGGAGUUCUACAGUCCGACGAUCUUCAUCAAAAAUAUCUAAGAGCAUCCUUCCAUCUGGGUCCCUGUUUUUGAUGUGAUAAUAUAUUGCAAGAGCGACACAUUUAAUUGUAUACUUGAGGUUUGGUUGACUGACUGUGCUAUCCAACAGAGGAUUGAGCAUCA
B3: 44216504_44217224_307_CDS_ENSG00000096384_ENST00000371646|human|control|control (ssRNA)
RNA: GGGAGUUCUACAGUCCGACGAUCCAAAGUCAGGGUACGUUCCUGAGGGUUGGGGAUGAUGUCAAUUUUCAGCUCUUUACCACUGUCCAACUUCGAAGGGUCUGUCAGGCUCUCAUAGCGAAUCUUGUCCAAGGCAUCAGAAGCCAACAGAGGAUUGAGCAUCA
B4: chr7:151048522:151048523:+_ENSG00000013374_ENST00000566856|hu_mus|hu_hu_hu_mus_True|48_98 (ssRNA)
RNA: GGGAGUUCUACAGUCCGACGAUCCUGUUUCUUAUUUAUGACAAUUUUGAUGUAAUUUUCUUGAAAUCCGAAAGUUUCAGCUAUUUGGGACCUCAGUUCUCUACCAGUGACAUGCAAGCGGGUCUCCAACAAGCUUUUCUUAUCCAACAGAGGAUUGAGCAUCA
B5: chr7:138235809:138235810:+_ENSG00000122779_ENST00000415680|hu_mus|FALSE|FALSE (ssRNA)
RNA: GGGAGUUCUACAGUCCGACGAUCAGAAGCAUCACACCUUGCACGAAGAAGGUGCCGUAACCUGUAUGUAAUCAGCCGCUUGCUGUACAGCAAGGCUGUGCUGCUGCCACUGGAAACAGCCCAUUUAGAAAAAUGCAUGACGUGCAACAGAGGAUUGAGCAUCA
B6: 55340085_55340205_1272_CDS_ENSMUSG00000021488_ENSMUST00000099490|mouse|control|control (ssRNA)
RNA: GGGAGUUCUACAGUCCGACGAUCUUCUUUCUGUUUCCCUCUUUUCCUAAGGACAGGUAGUUCUUCAAAUUGAUGUCUGCCUUCAAACAUGACGAUUGCUUUUCCAGCCACCCAGGCUUUUUCAGAAGGGUCUCCAAAAGCCUCCAACAGAGGAUUGAGCAUCA
B7: chr2:203071746:203071747:-_ENSG00000116030_ENST00000392246|hu_hu|FALSE|FALSE (ssRNA)
RNA: GGGAGUUCUACAGUCCGACGAUCCACCACAAGCCUGAAAAUGCAAUGUCCUGAAAAAGGUGACCUCUCUGUGCACACGUAAUUUUUAAAAAGGAGAGGGUAAUAUGAAGGGGACUGAGGCUUGAUCACCAAAAAUCAGCACAACAACAGAGGAUUGAGCAUCA
B8: chr16:49524686:49524687:-_ENSG00000102935_ENST00000562871|hu_mus|FALSE|FALSE (ssRNA)
RNA: GGGAGUUCUACAGUCCGACGAUCAAUUAAAAGGAAAUAUUCAGACAAUAGCCAAGCAAUCACAUCACGAUGCACAAUUACCUAGAAUUGCAAUUAAAAAGUAGUUAACUGAAGGGGGGGGGGGGGAGAAAGAAAAACAAGAAACAACAGAGGAUUGAGCAUCA
B9: chr3:67279072:67279073:+_ENSMUSG00000027774_ENSMUST00000077271|mus_mus|FALSE|FALSE (ssRNA)
RNA: GGGAGUUCUACAGUCCGACGAUCUGCCCAGAAUCCUACCUCUUGAUGAGAGGACUGUGAGUUUUGAGGCCAACAGGGGCUAUAUACACACAGCCCUUAUGUCCAAAAAAAAAAAAAGCAGUGAAGUAAAUUUAUAUAUAUUUUCAACAGAGGAUUGAGCAUCA
B10: chr3:120321071:120321072:+_ENSG00000065518_ENST00000184266|hu_hu|FALSE|FALSE (ssRNA)
RNA: GGGAGUUCUACAGUCCGACGAUCUCAUUGCCAGACUUAAUAUGAGAGGUGAAAUGUUCGAUCCAAUUUUCCUUCCUGGAUAAGUUUUUCUUUCCUAUCCCUCUCAGUUUUGAUAAUAUAAUAAAUGAAGAUGAGGGGCCCAAACAACAGAGGAUUGAGCAUCA
B11: chr1:133829981:133829982:+_ENSMUSG00000026434_ENSMUST00000062264|mus_hu|motif|central (ssRNA)
RNA: GGGAGUUCUACAGUCCGACGAUCUAUCAGAAAUAUAGAAUACAUUUUUCAAUCUAAUGAAUUAAUUUUAAAAGGGACCCGGAACAAGAAGCCCAAUCAAAUGCACACAAGUAAUCUAGAAGACAUGAUUACCUCUAAAAUAUGCAACAGAGGAUUGAGCAUCA
B12: chr1:133829981:133829982:+_ENSMUSG00000026434_ENSMUST00000062264|mus_hu|FALSE|FALSE (ssRNA)
RNA: B11 RNA with G80U, G81A
B13: chr15:83907240:83907241:-_ENSMUSG00000018865_ENSMUST00000082365|mus_mus|motif|central (ssRNA)
RNA: GGGAGUUCUACAGUCCGACGAUCGCUGUGAAAGAUACUAAUUCUUGGUGCAGUCUGGCAUCUGUGGGGCCUCUUCCACACCGGCCAGUGCCUUCAGAUGCCACCCGCAGCCUCGGGCCAGCUUCCCUGCCGAAACAUUCCUUGCAACAGAGGAUUGAGCAUCA
B14: chr2:242276830:242276831:+_ENSG00000168385_ENST00000391971|hu_mus|FALSE|FALSE (ssRNA)
RNA: GGGAGUUCUACAGUCCGACGAUCUAAGGGCUUCAGUCCAUGUCCAAAAGGUGAAAUGAAGUAGAAGCAACAAUGUACCCUGUUAUCAAUGAUGUGACGCCUGUUCAGUCCACUCUCAUCAUGUAGGUAGCGUUCAAACUGCUCCAACAGAGGAUUGAGCAUCA
B15: chr17:45747064:45747065:+_ENSG00000108424_ENST00000290158|hu_hu|hu_hu_hu_mus_True|28_58 (ssRNA)
RNA: GGGAGUUCUACAGUCCGACGAUCGCCCACAGUCCACGCUGUUGUGUCUCGAACAACUACACUGGGGUCUUUCAUUAAUUCUAUUAGGGUGGGCAUAGCCUGUAUGACUAGUGGUUUCAGUUGAUUAGGCUCUGGUCCUUCCAACAACAGAGGAUUGAGCAUCA
B16: chr1:52246310:52246311:-_ENSMUSG00000026103_ENSMUST00000114513|mus_mus|motif|central (ssRNA)
RNA: GGGAGUUCUACAGUCCGACGAUCGCCCAUCUUGUCAAGAGGAGGAGACCAACACAUCAUGCCCAUGACGUUGGGGACAACGGAAAGAAUACCCCCAGCAACUCCAGAUUUUGCAGGAAGACCAACAUGGAACGCAAACUGCCCCAACAGAGGAUUGAGCAUCA
B17: chr7:7679991:7679992:-_ENSG00000106399_ENST00000396682|hu_hu|hu_hu_hu_mus_False|18_48 (ssRNA)
RNA: GGGAGUUCUACAGUCCGACGAUCUGGGAUGAAUCUUUUCCAGCUUCCCCACGAAGCACACGGGCCGGUCGAUAUACUGUGGUAACAUGCCGGCGUUGACGCGCGCUUUGGGGAGCUCCAUCAUGUCCUCCAUGAUUCUGCCGCCAACAGAGGAUUGAGCAUCA
B18: chr1:163117127:163117128:-_ENSG00000143248_ENST00000313961|hu_mus|hu_hu_hu_mus_False|38_78 (ssRNA)
RNA: GGGAGUUCUACAGUCCGACGAUCUGCUACAAAGGAUGUAACUCAACUCACAGGGCAUGAUUUCAUAGCCUGACCAGAUGACUACUUGAUUAGCUCCUGAUAAAACUCAGAGCGCACAAAGCGGGGCAGAGAAUCCUUCUCCAUCAACAGAGGAUUGAGCAUCA
B19: chr16:45382771:45382772:-_ENSMUSG00000022661_ENSMUST00000163230|mus_mus|mus_mus_mus_hu_True|8_108 (ssRNA)
RNA: GGGAGUUCUACAGUCCGACGAUCCUGAGUGUUAUUGUAAGACAAAUGGACAGGGAGGGCAUGCUUCUCAAAAAAUGUGAGCUAUUGUCUAAGACUAACAAUAUUUAUCUAGCUAUAAAAAUAAGUUUUAAAUGGACGUUAAGACAACAGAGGAUUGAGCAUCA
B20: chr16:45382771:45382772:-_ENSMUSG00000022661_ENSMUST00000163230|mus_mus|mus_mus_mus_hu_True|8_48 (ssRNA)
RNA: B19 RNA with A27G, G30C, U31A, A33G, G36A, U87A
B21: chr16:45382771:45382772:-_ENSMUSG00000022661_ENSMUST00000163230|mus_mus|mus_mus_mus_hu_True|8_8 (ssRNA)
RNA: B19 RNA with A27G, G30C, U31A, A33G, G36A
B22: chr16:45382771:45382772:-_ENSMUSG00000022661_ENSMUST00000163230|mus_mus|mus_mus_mus_hu_True|8_38 (ssRNA)
RNA: B19 RNA with A27G, G30C, U31A, A33G, G36A, U105G, A106C

Target: T1, UNK ZnF1-3
Assay: nsRBNS (natural sequence RNA bind-n-seq); RBNS binding buffer (assumed for nsRBNS): 25 mM Tris pH 7.5, 150 mM KCl, 3 mM MgCl2, 0.01% Triton X-100, 500 ug/ml BSA, 20 U/ml SUPERase-In, 4 C; UNK is unkempt and MSI1 is Musashi-1; names of the RNAs are library labels; protein concentration not given here; high values mean tight binding

Binder	binding signal [enrichment R]
B1	0.906
B2	2
B3	0.999
B4	0.854
B5	0.971
B6	0.635
B7	3.8
B8	1.26
B9	4.32
B10	2.02
B11	5.06
B12	4.97
B13	0.646
B14	0.794
B15	0.639
B16	1.07
B17	0.554
B18	0.974
B19	3.42
B20	5.59
B21	3.98
B22	3.88
